# According to the antibiotic and cytotoxicity screens of Wong et al. (2023):
# Among all 39,000 compounds or so, about 1,500 (3.8%) were called active. Many of the other results were omitted from the sample, so actives are more common in it than they were.
# Test system: HSkMC (human skeletal muscle cells)
# Assay: cytotoxicity call (relative viability < 0.9)
# Conditions: 10 µM
row,SMILES,cytotoxicity call
1,C[C@H]1CN([C@@H](C)CO)C(=O)c2cccc(NS(C)(=O)=O)c2O[C@H]1CN(C)S(=O)(=O)c1ccc(F)cc1,inactive
2,C[C@@H]1CN([C@H](C)CO)C(=O)CCCn2cc(nn2)CO[C@@H]1CN(C)S(=O)(=O)c1ccc2ccccc2c1,inactive
3,C[C@H](CO)N1C[C@H](C)[C@H](CN(C)Cc2ccc(Oc3ccccc3)cc2)Oc2ccc(NS(=O)(=O)c3ccc(Cl)cc3)cc2C1=O,inactive
4,C[C@H](CO)N1C[C@H](C)[C@H](CN(C)Cc2ccccc2)Oc2ccc(NS(=O)(=O)c3cn(C)cn3)cc2CC1=O,inactive
5,C[C@@H]1CCCCO[C@@H](CN(C)C(=O)C2CCCCC2)[C@H](C)CN([C@@H](C)CO)C(=O)c2cc(NC(=O)Nc3ccc(C(F)(F)F)cc3)ccc2O1,inactive
6,Cc1noc(C)c1NC(=O)Nc1cccc2c1O[C@H](CN(C)Cc1ccc(C(F)(F)F)cc1)[C@H](C)CN([C@@H](C)CO)C2=O,inactive
7,C[C@H]1CN([C@@H](C)CO)C(=O)c2cccc(NS(=O)(=O)c3ccc(Cl)cc3)c2O[C@@H]1CN(C)C(=O)Nc1ccc(C(F)(F)F)cc1,inactive
8,Cc1ccc(S(=O)(=O)N(C)C[C@@H]2OCCCC[C@@H](C)Oc3ccc(NC(=O)Nc4ccc(F)cc4)cc3C(=O)N([C@@H](C)CO)C[C@H]2C)cc1,inactive
9,Cc1ccc(S(=O)(=O)N(C)C[C@H]2Oc3ccc(NC(=O)Nc4ccc(C(F)(F)F)cc4)cc3CC(=O)N([C@@H](C)CO)C[C@@H]2C)cc1,inactive
10,Oc1cccc2ccccc12,active
11,NC(=O)NCC#Cc1ccc2c(c1)[C@]1(C(=O)N2)[C@H](C(=O)O)[C@H]2C(=O)O[C@H](c3ccccc3)[C@H](c3ccccc3)N2[C@@H]1c1ccc(OCCO)cc1,inactive
12,COc1ccc(-c2cn(CCNC(=O)[C@H](Cc3ccccc3)NS(=O)(=O)c3ccc(C)cc3)nn2)cc1OC,inactive
13,C[C@]12CC[C@@H]3[C@]4(C=C[C@@]5(C=C4C(=O)c4cc6ccccc6s4)C[C@@H](O)CC[C@]35C)[C@@H]1CC[C@@]2(O)CN1CCC(n2c(=O)[nH]c3ccccc32)CC1,inactive
14,CS(=O)(=O)O.CSc1ccc2c(c1)C(N1CCN(C)CC1)Cc1ccccc1S2 (stereo not drawn),active
15,C[C@H](CO)N1C[C@H](C)[C@@H](CN(C)Cc2ccc(C(=O)O)cc2)Oc2ccc(NC(=O)Nc3ccc(C(F)(F)F)cc3)cc2CC1=O,inactive
16,CC(=O)N(C)C[C@@H]1Oc2ncc(C#C[C@@H](C)O)cc2C(=O)N([C@@H](C)CO)C[C@@H]1C,inactive
17,C[C@@H]1CN([C@H](C)CO)C(=O)c2cc(NC(=O)Cc3ccccc3)ccc2O[C@@H]1CN(C)C(=O)Nc1ccc(C(F)(F)F)cc1,inactive
18,C[C@@H]1CN([C@H](C)CO)C(=O)CCCn2nncc2CO[C@@H]1CN(C)S(=O)(=O)c1ccc(Oc2ccccc2)cc1,inactive
19,CC(C)(C)[S@@](=O)N1Cc2cc(C(=O)NCCc3ccncc3)nc(-c3cccc(-c4ccccc4)c3)c2[C@H]1CCO,active
20,C[C@@H]1CCCCO[C@@H](CN(C)C(=O)Nc2ccc(F)cc2)[C@@H](C)CN([C@H](C)CO)C(=O)c2cc(NC(=O)C3CCCCC3)ccc2O1,inactive
21,CN1CCN(C(=O)C[C@H]2C[C@@H]3c4cc(NS(=O)(=O)c5ccc(F)cc5)ccc4O[C@@H]3[C@@H](CO)O2)CC1,inactive
22,C[C@@H]1CN([C@@H](C)CO)C(=O)c2cc(NS(C)(=O)=O)ccc2O[C@@H]1CN(C)Cc1ccc(C(=O)Nc2ccccc2N)cc1,inactive

row,SMILES,cytotoxicity call
1,CC(C)NC(=O)Nc1ccc2c(c1)C(=O)N([C@@H](C)CO)C[C@@H](C)[C@@H](CN(C)C(=O)NC1CCCCC1)O2,inactive
2,Cc1noc(C)c1NC(=O)Nc1ccc2c(c1)CC(=O)N([C@@H](C)CO)C[C@@H](C)[C@@H](CN(C)Cc1ccc(Oc3ccccc3)cc1)O2,inactive
3,C[C@H](CO)N1C[C@H](C)[C@@H](CN(C)C(=O)C2CCCCC2)Oc2cc(-c3cncnc3)ccc2S1(=O)=O,inactive
4,C[C@@H]1CN([C@@H](C)CO)C(=O)c2cc(NC(=O)Nc3ccc(C(F)(F)F)cc3)ccc2O[C@H]1CN(C)CC1CCCCC1,active
5,COCC(=O)Nc1ccc2c(c1)OC[C@@H](C)N(Cc1ccccc1OC)C[C@@H](C)[C@H](OC)CN(C)C2=O,inactive
6,Cc1noc(C)c1NC(=O)Nc1ccc2c(c1)C(=O)N(C)[C@H]1CC[C@H](CC(=O)Nc3ccc4c(c3)CCCC4)O[C@@H]1CO2,active
7,C[C@H](CO)N1C[C@H](C)[C@H](CN(C)C(=O)Nc2ccc(C(F)(F)F)cc2)Oc2ccc(NC(=O)Nc3ccc(F)cc3)cc2C1=O,active
8,O=C(CCNCCO)c1ccccc1,inactive
9,Cc1noc(C)c1S(=O)(=O)Nc1ccc2c(c1)CC(=O)N([C@@H](C)CO)C[C@@H](C)[C@H](CN(C)C(=O)Nc1ccc3c(c1)OCO3)O2,inactive
10,C[C@H]1CN([C@@H](C)CO)C(=O)c2cc(NC(=O)Nc3ccccc3)ccc2O[C@@H]1CN(C)Cc1ccc(Cl)c(Cl)c1,inactive
11,C[C@H](CO)N1C[C@H](C)[C@H](CN(C)Cc2ccc(-c3ccccc3)cc2)Oc2c(NC(=O)Nc3ccccc3)cccc2C1=O,inactive
12,CC(C)NC(=O)N(C)C[C@H]1Oc2ccc(NS(=O)(=O)c3ccc(F)cc3)cc2CC(=O)N([C@@H](C)CO)C[C@H]1C,inactive
13,C[C@@H]1CN([C@H](C)CO)S(=O)(=O)c2ccc(C#Cc3ccncc3)cc2O[C@@H]1CN(C)C(=O)C1CCC1,inactive
14,C[C@H](CO)N1C[C@H](C)[C@@H](CN(C)C(=O)Nc2cccc3ccccc23)Oc2c(NC(=O)Nc3ccc(F)cc3)cccc2C1=O,inactive
15,Cc1ccccc1S(=O)(=O)N1C[C@@H](O)COC[C@@H]2O[C@H](CC(=O)N3CCOCC3)CC[C@H]21,inactive
16,C[C@@H]1CCCCO[C@H](CN(C)CC2CCCCC2)[C@H](C)CN([C@@H](C)CO)C(=O)c2cc(NC(=O)Nc3ccc(C(F)(F)F)cc3)ccc2O1,active
17,C[C@H](CO)N1C[C@H](C)[C@@H](CN(C)Cc2ccc(Oc3ccccc3)cc2)Oc2ccc(NS(=O)(=O)c3ccccc3)cc2CC1=O,inactive
18,Cc1noc(C)c1NC(=O)Nc1ccc2c(c1)C(=O)N([C@@H](C)CO)C[C@H](C)[C@H](CN(C)Cc1ccc3c(c1)OCO3)OCCCC[C@H](C)O2,inactive
19,C[C@@H]1CN([C@H](C)CO)C(=O)c2cc(NS(=O)(=O)c3cn(C)cn3)ccc2O[C@@H]1CN(C)Cc1ccncc1,inactive
20,COc1ccc2c3c(n(c2c1)C)[C@H](CO)N(Cc1ccccc1F)C[C@]13CN(C1)C(=O)C1CCOCC1,inactive
21,CC(C)c1c(O)ccc2c1CC[C@H]1C(C)(C)CCC[C@]21C,active
